From PubChem BioAssay
The source made the active and inactive calls.

How the values were obtained:
[1] = small molecules captured by biotinylated probe aFSTL3 – biochemical, small-molecule microarray, fluorescence 635/667, stem cell growth factor project, primary screen (AID 1064); conditions: higher = more signal;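 also: measures binding of the biotinylated anti-FSTL3 antibody to printed compounds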
[2] = binders from COS7 lysate, DM2A8 probe, primary screen, torsin A project, cell lysate, small-molecule microarray, fluorescence 635/667 (AID 1065); conditions: higher = more signal, COS7 lysate expressing mutant human TOR1A
[3] = small molecules captured by biotinylated probe aFGF2 – biochemical, small-molecule microarray, fluorescence 635/667, stem cell growth factor project, primary screen (AID 1067); conditions: higher = more signal;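 also: measures binding of biotinylated aFGF2 protein to printed compounds on slides; z-score merges feature fluorescence and signal-to-noise across triplicate slides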
[4] = small molecules captured by biotinylated probe aFGF10 – biochemical, small-molecule microarray, fluorescence 635/667, stem cell growth factor project, primary screen (AID 1071); conditions: higher = more signal;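 also: score merges 667 nm spot intensity and signal to noise from triplicate slides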
[5] = target: Neurogenic locus notch homolog protein 2 (Homo sapiens) (UniProt Q04721); test: small molecules binding Notch2 protein – biochemical, small-molecule microarray, 635 nm fluorescence, stem cell growth factors, primary screen (AID 1073); conditions: higher = more signal
[6] = target: Pro-neuregulin-1, membrane-bound isoform (Homo sapiens) (UniProt Q02297); test: small molecules binding neuregulin-1 protein – biochemical, small-molecule microarray, fluorescence 635/667, psychiatric disease protein project, primary screen (AID 1075); conditions: NRG1 binding, 635 nm fluorescence, higher = more signal;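 also: score combines 667 nm spot fluorescence with signal to noise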
[7] = tested on: Neuregulin-1 EGF-like domain; test: small molecules binding NRG1 EGF domain – biochemical, small-molecule microarray, 635 nm fluorescence, primary screen (AID 1081); conditions: higher = more signal;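 also: binding of the protein to compounds printed on small-molecule microarray slides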
[8] = FRG1 expression reporter modulators in myotubes – cell-based, C2C12 myotubes, firefly/Renilla luciferase, luminescence, FRG1 inhibition for FSHD, primary screen (AID 1084); conditions: FRG1 promoter luciferase, higher = more signal, called active from +8 up or from −8 down
[9] = small molecules captured by biotinylated probe aFST – biochemical, small-molecule microarray, fluorescence 635/667, stem cell growth factor project, primary screen (AID 1086); conditions: higher = more signal;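 also: score merges 667 nm fluorescence with signal-to-noise of each printed compound spot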
[10] = binders of probe aHhip on microarray, primary screen, stem cell growth factor project, biochemical, small-molecule microarray, fluorescence 635/667 (AID 1087); conditions: higher = more signal;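 also: score merges spot fluorescence at 667nm with spot signal to noise ratio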

Chain of Neurogenic locus notch homolog protein 2 (Homo sapiens) (Q04721 whole entry, looked up, canonical isoform): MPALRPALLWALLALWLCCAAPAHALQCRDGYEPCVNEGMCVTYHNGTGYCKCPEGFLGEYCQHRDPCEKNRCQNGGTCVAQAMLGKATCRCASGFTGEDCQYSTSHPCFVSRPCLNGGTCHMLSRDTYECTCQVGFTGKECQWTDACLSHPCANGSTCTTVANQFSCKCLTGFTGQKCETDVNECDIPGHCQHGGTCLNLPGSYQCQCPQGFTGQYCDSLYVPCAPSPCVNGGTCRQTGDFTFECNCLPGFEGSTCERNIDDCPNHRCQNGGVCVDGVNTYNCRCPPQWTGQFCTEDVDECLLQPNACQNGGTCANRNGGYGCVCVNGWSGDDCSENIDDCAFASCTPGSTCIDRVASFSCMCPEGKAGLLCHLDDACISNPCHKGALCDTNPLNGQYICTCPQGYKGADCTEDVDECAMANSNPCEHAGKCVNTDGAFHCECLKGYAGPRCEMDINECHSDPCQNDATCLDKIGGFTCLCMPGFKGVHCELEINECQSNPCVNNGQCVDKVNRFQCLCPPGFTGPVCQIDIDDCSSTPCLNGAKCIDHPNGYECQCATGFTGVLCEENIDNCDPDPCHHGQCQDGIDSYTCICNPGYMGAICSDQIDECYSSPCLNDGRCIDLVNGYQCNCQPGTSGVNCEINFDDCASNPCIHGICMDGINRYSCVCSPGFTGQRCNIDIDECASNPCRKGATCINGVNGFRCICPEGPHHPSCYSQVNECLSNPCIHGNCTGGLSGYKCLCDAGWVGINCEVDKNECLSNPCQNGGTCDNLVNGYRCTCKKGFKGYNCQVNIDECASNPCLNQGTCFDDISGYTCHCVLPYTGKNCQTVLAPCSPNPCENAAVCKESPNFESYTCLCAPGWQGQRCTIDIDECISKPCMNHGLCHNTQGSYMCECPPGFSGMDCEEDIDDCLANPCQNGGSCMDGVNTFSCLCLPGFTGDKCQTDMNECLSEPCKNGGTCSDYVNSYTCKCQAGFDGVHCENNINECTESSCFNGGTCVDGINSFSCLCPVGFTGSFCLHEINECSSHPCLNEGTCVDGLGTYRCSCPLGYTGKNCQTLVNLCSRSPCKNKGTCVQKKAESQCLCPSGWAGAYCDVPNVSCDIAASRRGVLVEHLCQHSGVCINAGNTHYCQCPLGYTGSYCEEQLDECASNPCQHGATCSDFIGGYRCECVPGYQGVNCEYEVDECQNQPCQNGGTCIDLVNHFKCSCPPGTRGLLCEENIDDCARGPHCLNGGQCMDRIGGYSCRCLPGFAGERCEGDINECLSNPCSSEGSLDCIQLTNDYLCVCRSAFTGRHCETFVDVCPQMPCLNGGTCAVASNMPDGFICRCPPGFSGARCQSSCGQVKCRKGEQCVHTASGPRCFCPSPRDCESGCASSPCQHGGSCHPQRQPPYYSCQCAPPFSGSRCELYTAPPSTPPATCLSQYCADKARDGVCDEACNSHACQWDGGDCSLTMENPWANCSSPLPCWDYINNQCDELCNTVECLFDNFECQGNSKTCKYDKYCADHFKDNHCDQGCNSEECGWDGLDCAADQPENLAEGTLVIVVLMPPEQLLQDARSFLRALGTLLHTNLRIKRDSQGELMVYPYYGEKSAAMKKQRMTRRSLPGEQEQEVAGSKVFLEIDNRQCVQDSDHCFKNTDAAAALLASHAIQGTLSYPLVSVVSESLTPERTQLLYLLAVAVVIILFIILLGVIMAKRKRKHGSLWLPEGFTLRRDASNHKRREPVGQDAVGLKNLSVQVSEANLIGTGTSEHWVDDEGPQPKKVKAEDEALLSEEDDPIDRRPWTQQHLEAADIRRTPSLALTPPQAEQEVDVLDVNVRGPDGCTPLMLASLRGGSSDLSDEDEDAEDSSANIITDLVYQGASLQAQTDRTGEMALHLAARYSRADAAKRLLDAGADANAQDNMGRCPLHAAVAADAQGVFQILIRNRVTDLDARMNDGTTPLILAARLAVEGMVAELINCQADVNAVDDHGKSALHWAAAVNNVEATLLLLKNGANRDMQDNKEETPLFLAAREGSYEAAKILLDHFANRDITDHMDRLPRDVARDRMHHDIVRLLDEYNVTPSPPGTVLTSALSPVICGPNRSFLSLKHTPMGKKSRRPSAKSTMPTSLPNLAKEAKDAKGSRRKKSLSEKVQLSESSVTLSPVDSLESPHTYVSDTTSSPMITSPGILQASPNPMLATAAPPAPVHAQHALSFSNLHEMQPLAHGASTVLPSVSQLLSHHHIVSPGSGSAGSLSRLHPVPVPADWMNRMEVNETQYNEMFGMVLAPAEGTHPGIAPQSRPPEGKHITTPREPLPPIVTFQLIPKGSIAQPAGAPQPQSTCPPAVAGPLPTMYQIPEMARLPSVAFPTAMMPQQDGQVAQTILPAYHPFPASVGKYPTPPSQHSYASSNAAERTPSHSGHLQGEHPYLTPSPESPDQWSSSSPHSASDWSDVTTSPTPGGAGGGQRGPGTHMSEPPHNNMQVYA
Chain of Pro-neuregulin-1, membrane-bound isoform (Homo sapiens) (Q02297 whole entry, looked up, the tested form may be a part, canonical isoform): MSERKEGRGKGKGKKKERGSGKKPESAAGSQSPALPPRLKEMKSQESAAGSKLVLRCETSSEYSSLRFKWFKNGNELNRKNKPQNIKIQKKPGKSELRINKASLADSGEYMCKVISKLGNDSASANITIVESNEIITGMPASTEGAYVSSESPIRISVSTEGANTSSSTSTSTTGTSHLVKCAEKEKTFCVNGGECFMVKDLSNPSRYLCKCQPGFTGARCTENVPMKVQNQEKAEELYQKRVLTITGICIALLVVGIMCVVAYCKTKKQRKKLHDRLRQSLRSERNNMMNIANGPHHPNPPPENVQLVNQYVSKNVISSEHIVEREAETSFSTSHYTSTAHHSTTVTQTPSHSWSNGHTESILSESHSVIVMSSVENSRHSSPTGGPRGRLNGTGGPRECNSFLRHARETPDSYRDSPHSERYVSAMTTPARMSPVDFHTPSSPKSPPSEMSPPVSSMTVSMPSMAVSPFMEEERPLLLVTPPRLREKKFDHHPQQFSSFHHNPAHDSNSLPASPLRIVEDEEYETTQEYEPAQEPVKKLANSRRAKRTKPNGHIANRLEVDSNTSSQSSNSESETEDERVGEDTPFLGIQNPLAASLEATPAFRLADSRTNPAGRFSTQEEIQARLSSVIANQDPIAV

Compound	composite z-score [1]	composite z-score [2]	composite z-score [3]	composite z-score [4]	composite z-score [5]	composite z-score [6]	composite z-score [7]	z-score [8]	composite z-score [9]	composite z-score [10]
CCN1C(=O)[C@H]2[C@H]3[C@H](O)[C@H](O)CC(=NOC(C)CN4CCCCc5nc(C)c(C)cc54)[C@@H]3CC[C@H]2C1=O (stereo not given in full)	-0.698	0.532	-0.138	0.223	0.462	-0.531	-0.274	0.682 (inactive)	0.253	0.119
C=CC[C@@H]1C=C[C@H](ON=C2c3cc(OC)ccc3O[C@H](c3cccc(OC)c3)[C@H]2O)[C@@H](CO)O1	-0.342	0.0359	-0.1	0.415	0.144	0.0499	-0.199	-0.577 (inactive)	0.127	-0.0994
COC(=O)[C@H](C)NC(=O)CCC1CC(OC(=O)NCc2ccc3c(c2)OCO3)CC2(CCCC(COC(=O)NCCOc3ccccc3)O2)O1 (stereo not given in full)	-0.426	0.898	-0.122	0.325	1.06	0.689	1.04	-0.503 (inactive)	0.91	-0.479
O=C1[C@H]2[C@H]3[C@H](O)[C@H](O)CC(=NOC[C@@H](O)COCc4ccco4)[C@@H]3CC[C@H]2C(=O)N1c1ccc(F)cc1F	-0.469	1.4	-0.128	0.138	0.21	-0.592	-0.574	-0.24 (inactive)	-0.128	0.177
COC(=O)[C@@]1(Cc2ccc(OC)cc2)[C@H]2c3cc(C(=O)N4CCCC4)n(Cc4cc(F)c(F)c(F)c4)c3C[C@H]2CN1C(=O)c1ccccc1	2.91	1.05	0.746	1.19	1.82	1.62	1.19	-0.104 (inactive)	3.01	1.88
CCCCCN1CC=CC23O[C@@H]4C=CCOC(=O)[C@@H]4[C@H]2C(=O)N(C(CO)C(C)C)[C@@H]3C1=O (stereo not given in full)	0.232	-1.58	-0.141	-0.495	-1.15	-0.694	0.657	-0.0073 (inactive)	-0.357	-0.15
COc1ccc(O[C@H]2C=C[C@@H](c3ccccc3)O[C@@H]2COC(=O)CCC(C)=NO[C@H](C)c2cn([C@@H]3COC[C@H]3O)nn2)cc1	-0.672	0.518	-0.125	0.323	0.483	0.489	0.586	1.39 (inactive)	0.0701	-0.411
CO[C@H]1COC(=O)[C@@H]2CCCN2C(=O)CC=C[C@@H](C)[C@H](OC)COC(=O)CC=C[C@@H]1C	-0.57	1.62	-0.163	-0.0218	-0.256	-0.796	0.659	-1.1 (inactive)	0.152	0.176
CC(C)OC(=O)C=C1C[C@@H](c2ccc(C#N)cc2)O[C@@H](c2ccc(C#N)cc2)O1	-0.475	0.334	0.235	1.01	1.68	1.64	1.21	0.0509 (inactive)	1.58	0.233
O[C@@H](Cc1ccccc1)[C@H]1C2C=CCCC(c3ccccc3)=C2CN1Cc1cccc(Cl)c1 (stereo not given in full)	-0.39	0.507	-0.015	0.271	0.799	1.08	1.07	-2.31 (inactive)	0.26	-0.0047
COCCOC(=O)N1C(=O)[C@@]2(c3cc(C#Cc4ccc(OC)cc4)ccc31)[C@H](C(=O)N1CCN(c3ncccn3)CC1)[C@H]1C(=O)O[C@H](c3ccccc3)[C@H](c3ccccc3)N1[C@@H]2c1ccc(OCCO)cc1	0.367	-0.473	-0.006	0.3	1.35	0.458	0.703	0.726 (inactive)	0.383	0.28
CCOC(=O)[C@H](CC(C)C)NC(=O)CCC1CC(OC(=O)NCc2cccc3ccccc23)CC2(CCCC(COC(=O)NCCN3CCOCC3)O2)O1 (stereo not given in full)	-0.589	0.393	-0.0788	0.497	0.999	0.442	0.983	0.986 (inactive)	0.112	0.0176
O=C1C[C@@H](O)[C@@H](O)[C@@H]2[C@@H]3C(=O)N(c4cccc(Oc5ccccc5)c4)C(=O)[C@@H]3CC[C@@H]12	-0.557	0.272	-0.0598	0.516	1.26	0.713	1.01	-0.211 (inactive)	0.0399	0.0659
CC(=O)OC[C@H]1O[C@@H](ON=C[C@@H](C)[C@H](OCc2ccccc2)C(C)C)[C@H](OC(C)=O)[C@@H](OC(C)=O)[C@@H]1OC(C)=O	-0.624	1.69	-0.0959	0.372	0.55	-0.927	-1.19	-0.703 (inactive)	0.304	-0.134
CCCNC(=O)OC[C@H]1O[C@H](CCON=C[C@@H](OC)[C@H](C)C=CCC(=O)OC)C=C[C@@H]1Oc1ccc(OC)cc1	-0.479	0.698	-0.136	-0.192	-0.0065	-0.23	0.614	1.16 (inactive)	-0.0617	-0.0672
CN1C(=O)[C@@]2(CCC(=O)OC(C)(C)C)N=C(c3ccc(OCCCO)cc3)O[C@H]2c2ccccc21	-0.195	0.756	-0.0948	0.124	0.244	0.859	1.13	-0.105 (inactive)	0.183	-0.186
COc1ccc(CCNC(=O)[C@@H]2c3ccccc3C(=O)N(c3ccc(C)cn3)[C@H]2c2ccc(CO)cc2)cc1	1.18	-0.793	-0.189	-0.715	-1.85	-1.13	1.2	0.379 (inactive)	-0.57	-0.0994
